Screening results deposited in PubChem by National Center for Advancing Translational Sciences (NCATS).
Tau ThT inhib: tau fibrillization inhibition (ThT binding) | P10636 | AID 1460 | Potency, µM (series often up to 57.4 µM), for inactives: at the top dose activity, negative = inhibition, actives largely listed as inhibitors | hit rate 2.1% among 270,000 | recombinant tau K18 P301L, heparin-induced fibrillization, ThT fluorescence; also: potency is read from the fitted curve at half-maximal effect; nearly all actives have a fitted effect of over 55% in size
Target sequence (P10636 561-689 P618L limits assumed): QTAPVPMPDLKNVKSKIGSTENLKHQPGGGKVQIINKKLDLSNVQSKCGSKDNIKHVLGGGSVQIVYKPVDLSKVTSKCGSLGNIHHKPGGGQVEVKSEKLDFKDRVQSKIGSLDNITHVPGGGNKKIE
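Aggregation was driven by heparin (20 uM final) acting on recombinant tau […] bearing P301L in 100 mM sodium acetate pH 7; fibrils were detected with Thioflavin T.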
Sfp PPTase inh: Sfp phosphopantetheinyl transferase inhibition; hit rate 3.5% among 310,000; Potency, µM, inactives show largest response in the series, negative = inhibition, actives largely listed as inhibitors; AID 1490; Biochemical Sfp PPTase activity, qHTS;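 also: the enzyme is Sfp with the accession as filed and its product quenches rhodamine fluorescence; potency is read from the fitted curve at half-maximal effect; 0% = enzyme reaction without inhibitor and -100% = no enzyme wells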
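Buffer: 50 mM Hepes-Na pH 7.6, 10 mM MgCl2, 0.01% Nonidet P-40, 0.01% BSA. Enzyme 15 nM, pre-exposed to compound 15 min; substrates then added and fluorescence change tracked over 30 min.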
FBPA coupling cs: inhibits coupling enzyme system, counter-screen for aldolase hits; coupling enzyme system counterscreen, AmpLite Red fluorescence; activity change, negative = inhibition, % at 58.2 µM, hits read low; hit rate 0.67% among 290,000; AID 2472; in the data active = activity change below about -30%
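Counterscreen lacking aldolase: glyceraldehyde-3-phosphate coupling-enzyme reagent preincubated 10 min at RT with compound (at 57.5 uM final), then substrate/coupling system with AmpLite Red added; fluorescence read at 525/598 nm after 20 min RT.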
Tau fluor cs: counter-screen for tau fibril formation inhibitors; tau K18 P301L Alexa594 fluorescence, heparin fibrillization; Potency, µM (highest dose often 57.7 µM), inactives show top-dose activity change, negative = decrease; hit rate 0.93% among 280,000; AID 1463; also: potency is read from the fitted curve at half-maximal effect; nearly all actives have a fitted effect of over 55% in size
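Human tau K18 P301L (15 uM unlabeled, 0.24 uM Alexa 594-labeled) in 100 mM sodium acetate pH 7 with 20 uM heparin, 6 hr at 37 C. ThT 30 uM added, 1 hr ambient; Alexa 594 FP and total fluorescence read at 555/632 nm.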
Tau fibril FP: tau fibrillization inhibition (FP); hit rate 0.39% among 280,000; AID 1468; Potency, µM (series often up to 57.7 µM), for inactives: top-dose activity, negative = inhibition, usual class: inhibitors; P10636; K18 P301L tau heparin fibrillization, Alexa594 FP, 6 h; also: potency is read from the fitted curve at half-maximal effect; nearly all actives have a fitted effect of over 55% in size
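Human tau K18 […] P301L fragment, 15 uM unlabeled plus 0.24 uM Alexa 594-labeled tau (final), with compound and 20 uM heparin in 100 mM sodium acetate pH 7; 6 hr at 37 C, then Alexa 594 FP read.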
JMJD2E inh: JMJD2E (human) inhibition | B2RXH2 | AID 2147 | hit rate 1.6% among 230,000 | JMJD2E catalytic domain, FDH-coupled NADH fluorescence (FDH is formaldehyde dehydrogenase) | Potency, µM (doses to about 57.1 µM), inactives show top-dose activity change, negative = inhibition, hits mostly inhibitors; active = well fitted inhibition curve with a large enough effect, not every such curve was filed as active; inconclusive = small, poorly fitted or top-dose-only effect, or another doubt; inactive = no such curve, though single readings can be large or run the other way;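 also: potency is read from the fitted curve at half-maximal effect; 0% = wells with enzyme and -100% = buffer wells without enzyme; nearly all actives have a fitted effect of over 50% in size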
Target sequence (B2RXH2 1-337 limits assumed): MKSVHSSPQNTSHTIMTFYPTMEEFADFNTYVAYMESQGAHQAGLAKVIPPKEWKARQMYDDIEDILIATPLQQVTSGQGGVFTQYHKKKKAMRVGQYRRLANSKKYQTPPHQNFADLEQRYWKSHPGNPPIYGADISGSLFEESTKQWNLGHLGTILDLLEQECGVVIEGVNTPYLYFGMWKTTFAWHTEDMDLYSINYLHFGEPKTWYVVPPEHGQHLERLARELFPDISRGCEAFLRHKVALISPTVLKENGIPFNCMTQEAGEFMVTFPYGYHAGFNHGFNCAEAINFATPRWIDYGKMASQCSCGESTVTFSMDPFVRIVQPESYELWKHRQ
Active calls of the source: *; [ ] = dose if it differs, or a comment. The list is not random: actives were taken first. Their share in the collection is about 5.3%. Unless noted, calls follow the shape of the dose curve; as a rule, active = well fitted curve in the direction sought with a large enough effect; inconclusive = small, poorly fitted or top-dose-only effect, or another doubt; inactive = no such curve, though single readings can be large; an effect the other way counts as inactive or inconclusive. Unless noted, % is scaled to controls: 0 for no effect and ±100 for the full control effect.

Cc1oc2c(O)c(O)ccc2c(=O)c1-c1ccccc1 was read as Tau ThT inhib inconclusive, Sfp PPTase inh 50µM*, FBPA coupling cs -12, Tau fluor cs -13%, Tau fibril FP -8% and JMJD2E inh 13µM*.
For [O-][n+]1onc2c1CCC(=N/O)/C2=N\Nc1ccccc1 the results were Tau ThT inhib 14µM*, Sfp PPTase inh 32µM*, FBPA coupling cs -27, Tau fluor cs inconclusive, Tau fibril FP inconclusive and JMJD2E inh 14%.
Screening Cc1cc(C)cc(N2C(=O)CC(Sc3ccccc3C(=O)O)C2=O)c1 (stereo not given) returned Tau ThT inhib inconclusive, Sfp PPTase inh 56µM*, FBPA coupling cs 7, Tau fluor cs -1%, Tau fibril FP 7% and JMJD2E inh 0%.
For CCOC(=O)C1CCN(S(=O)(=O)c2cc(-c3onc(C)c3C)ccc2C)CC1 the results were Tau ThT inhib -11%, Tau fluor cs -22% and Tau fibril FP 8%.
For COC(=O)CCCC1=CC2=CC(=O)C(C)(OC(=O)c3cccs3)C(=O)C2=CO1 (stereo not given) the results were Tau ThT inhib -23%, Sfp PPTase inh -1%, FBPA coupling cs 1, Tau fluor cs -14%, Tau fibril FP 7% and JMJD2E inh 7%.
CC(=O)c1cc(NC(=O)c2ccc(Cl)cc2)c(=O)oc1/C=C/N(C)C was read as Tau ThT inhib 10µM*, Sfp PPTase inh 56µM*, FBPA coupling cs 0, Tau fluor cs -27%, Tau fibril FP inconclusive and JMJD2E inh inconclusive.
`CCCCC[C@H](O)/C=C/[C@H]1OC(O)C[C@H](O)[C@@H]1C/C=C\CC(=O)O` (stereo not given in full) gave Tau ThT inhib -9%, Sfp PPTase inh 1%, FBPA coupling cs 0, Tau fluor cs -7%, Tau fibril FP -2% and JMJD2E inh 0%.
Screening CCCCCNC(=O)c1c[nH]c2ccc(S(=O)(=O)N3CCC(C)CC3)cc2c1=O returned Tau ThT inhib 12%, Tau fluor cs inconclusive and Tau fibril FP 7.9µM*.
`COc1ccc(NC(=O)Cn2c(=O)n(Cc3ccccc3Cl)c(=O)c3cc(OC)c(OC)cc32)cc1OC` gave Tau ThT inhib -9%, Tau fluor cs -28% and Tau fibril FP inconclusive.
`N#CCCn1cnc2c(=S)nc[nH]c21` gave Tau ThT inhib -9%, Sfp PPTase inh inconclusive, FBPA coupling cs 3, Tau fluor cs 1%, Tau fibril FP 2% and JMJD2E inh 2%.
Screening COC(=O)c1ccc2c(c1)SC1=C(CCCC1=O)N2 returned Tau ThT inhib 13µM*, Sfp PPTase inh -4%, FBPA coupling cs -5, Tau fluor cs -6%, Tau fibril FP 5% and JMJD2E inh -9%.
Screening Cc1cc(C)c2c(n1)SCCN2C(=O)Nc1ccc(C(=O)Nc2cc(Cl)ccc2C)cc1 returned Tau ThT inhib -5%, Tau fluor cs -8% and Tau fibril FP 0%.
Screening Cc1ccc(C(=O)CSc2ccccn2)cc1 returned Tau ThT inhib -6%, Sfp PPTase inh 50µM*, FBPA coupling cs 5, Tau fluor cs -3%, Tau fibril FP -10% and JMJD2E inh inconclusive.
`CCC1(c2ccc(OC)cc2)NC(=O)N(C)C1=O` (stereo not given) gave Sfp PPTase inh 6% and FBPA coupling cs 1.
For CN(C)c1ccc(/C=N/n2c(-c3ccccc3Br)n[nH]c2=S)cc1 the results were Sfp PPTase inh 56µM*, FBPA coupling cs 3, Tau fluor cs -19%, Tau fibril FP 10% and JMJD2E inh inconclusive.
For Nc1ccc(-c2cc(N)n(-c3ccccc3)n2)cc1 the results were Tau ThT inhib 10%, Sfp PPTase inh -20%, FBPA coupling cs -21, Tau fluor cs 12%, Tau fibril FP 4% and JMJD2E inh -3%.
For CCOc1cc(C2C(C#N)=C(N)SC(N)=C2C#N)ccc1OCCN1CCOCC1 the results were Tau ThT inhib 25µM*, Sfp PPTase inh -87%, FBPA coupling cs -25, Tau fluor cs -29%, Tau fibril FP inconclusive and JMJD2E inh -26%.
`CCCCOc1ccc(/C=C2/Sc3ccccc3C2=O)cc1` gave Tau ThT inhib 3.5µM*, Sfp PPTase inh -3%, FBPA coupling cs -1, Tau fluor cs inconclusive, Tau fibril FP 1% and JMJD2E inh 1%.
CCn1c(SCC(=O)c2ccc3c(c2)Cc2ccccc2-3)nnc1-c1ccc(N)cc1 was read as Tau ThT inhib inconclusive, Sfp PPTase inh 79µM*, Tau fluor cs -9%, Tau fibril FP 3% and JMJD2E inh -6%.
For CCc1cc2c(nc1CC)CCN(CC/C(C)=N/OC[C@@H](O)[C@@H]1O[C@@H]3OC(C)(C)O[C@@H]3[C@H]1O)C2 the results were Tau ThT inhib -3%[11.5 µM], Sfp PPTase inh -5%, FBPA coupling cs 3, Tau fluor cs 0%[11.6 µM] and Tau fibril FP 1%[11.6 µM].
`COc1ccccc1N1CCN(C(=O)c2cnn(C(C)(C)C)c2C2CCN(C(=O)OC(C)(C)C)CC2)CC1` gave Tau ThT inhib -5%, Tau fluor cs 0% and Tau fibril FP 0%.
CC(=O)c1ccc2cccc3c2c1N=CN3C was read as Tau ThT inhib -17%, Sfp PPTase inh inconclusive, FBPA coupling cs -43*, Tau fluor cs -16%, Tau fibril FP -8% and JMJD2E inh -2%.
Cc1cc(-c2ccccc2)nc(-c2ccccc2)c1C was read as Tau ThT inhib 3.2µM*, Sfp PPTase inh -5%, FBPA coupling cs -7, Tau fluor cs -25%, Tau fibril FP 12% and JMJD2E inh inconclusive.
For CCOC(=O)c1csc(NC(=O)CSc2nnnn2-c2ccc(OC)cc2)n1 the results were Tau ThT inhib -20%, Sfp PPTase inh 4%, FBPA coupling cs 2, Tau fluor cs -16%, Tau fibril FP inconclusive and JMJD2E inh -3%.
Cc1c(C)n(C)c2ccc(C(=O)NCCc3ccc(Cl)cc3)cc12 was read as Tau ThT inhib inconclusive, Tau fluor cs inconclusive and Tau fibril FP 6%.
Screening C=CC[n+]1c(-c2ccc(OCC)cc2)csc1NNC(=O)Nc1ccccc1 returned Tau ThT inhib 13µM*, Sfp PPTase inh -17%, FBPA coupling cs 2, Tau fluor cs inconclusive, Tau fibril FP -8% and JMJD2E inh -11%.
Screening Cc1ccc(NC(=O)CN2C(=O)N/C(=C/c3ccc(C)s3)C2=O)cc1 returned Tau ThT inhib -11%, Sfp PPTase inh 40µM*, FBPA coupling cs 0, Tau fluor cs -15%, Tau fibril FP -14% and JMJD2E inh -8%.
`O=C1CC(c2ccco2)CC(O)=C1C=Nc1ccccc1-c1ccccc1` (stereo not given) gave Tau ThT inhib -23%, Sfp PPTase inh -3%, FBPA coupling cs 4, Tau fluor cs -11%, Tau fibril FP -2% and JMJD2E inh inconclusive.
Cc1nn(C)cc1/C=N/NC(=S)Nc1ccccc1 was read as Tau ThT inhib -16%, Sfp PPTase inh 25µM*, FBPA coupling cs -2, Tau fluor cs -18%, Tau fibril FP 8% and JMJD2E inh inconclusive.
